Holding throughout (assay): DAPPL (digital affinity profiling via proximity ligation, sequencing); 10 mM Tris-HCl pH 7.5, 50 mM NaCl, 1 mM DTT, 4% glycerol, room temperature, 30 min; GST-TFs on glutathione beads, 16-mer random dsDNA library, 0.1% formaldehyde crosslink after washing; high values mean tight binding
The target in assay [1] is T1, FLI1 (Homo sapiens, UniProt Q01543 1-452).
T1 sequence: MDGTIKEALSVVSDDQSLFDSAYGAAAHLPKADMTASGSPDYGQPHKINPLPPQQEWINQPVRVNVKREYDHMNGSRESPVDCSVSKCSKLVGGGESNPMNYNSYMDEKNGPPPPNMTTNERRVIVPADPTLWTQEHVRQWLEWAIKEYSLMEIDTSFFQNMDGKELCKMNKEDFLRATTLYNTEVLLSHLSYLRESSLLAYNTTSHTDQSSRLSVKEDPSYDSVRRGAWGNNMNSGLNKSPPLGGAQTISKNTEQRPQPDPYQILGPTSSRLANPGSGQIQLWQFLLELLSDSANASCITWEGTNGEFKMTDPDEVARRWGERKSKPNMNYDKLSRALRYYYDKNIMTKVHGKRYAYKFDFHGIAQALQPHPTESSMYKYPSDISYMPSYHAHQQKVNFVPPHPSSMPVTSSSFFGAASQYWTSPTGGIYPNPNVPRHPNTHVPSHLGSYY
The following applies: protein: recombinant; tags: N-terminal GST; dsDNA, one strand shown. Put shortly:
(§1)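 The binding signal reported is, for every hexamer, its read frequency for a factor over its read frequency for the tag-only sample. Reads came from pools of yeast-expressed, GST-fused human transcription factors on glutathione beads, barcoded with DNA and mixed with that sample, which were incubated with 200 nmole of a random double-stranded 16-mer DNA library in Tris/NaCl/DTT/glycerol buffer at room temperature for 30 min. After washing, the pools were crosslinked with 0.1% formaldehyde, proximity-ligated with BsaI/T4 ligase for 1 h at 37 °C, PCR-amplified and sequenced on an Illumina NextSeq500.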

For assay [2], the target named is T2, GABPA (Homo sapiens, UniProt Q06546 1-454).
T2 sequence: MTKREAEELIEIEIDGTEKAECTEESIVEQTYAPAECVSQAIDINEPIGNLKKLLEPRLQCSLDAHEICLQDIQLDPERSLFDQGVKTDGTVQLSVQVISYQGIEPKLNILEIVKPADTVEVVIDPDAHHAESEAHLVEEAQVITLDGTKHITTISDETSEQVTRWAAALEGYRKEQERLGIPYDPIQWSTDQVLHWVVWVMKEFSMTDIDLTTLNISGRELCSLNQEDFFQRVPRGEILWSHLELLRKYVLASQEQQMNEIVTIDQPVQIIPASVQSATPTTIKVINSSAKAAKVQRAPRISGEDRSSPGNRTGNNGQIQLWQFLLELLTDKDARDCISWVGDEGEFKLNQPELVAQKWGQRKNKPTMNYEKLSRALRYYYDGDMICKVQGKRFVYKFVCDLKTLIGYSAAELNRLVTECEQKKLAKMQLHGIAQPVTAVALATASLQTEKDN
To be noted: protein: recombinant; tags: N-terminal GST; dsDNA, one strand shown. Put shortly:
as §1

Assay [3] addresses T3, ERG (Homo sapiens, UniProt P11308 1-479).
T3 sequence: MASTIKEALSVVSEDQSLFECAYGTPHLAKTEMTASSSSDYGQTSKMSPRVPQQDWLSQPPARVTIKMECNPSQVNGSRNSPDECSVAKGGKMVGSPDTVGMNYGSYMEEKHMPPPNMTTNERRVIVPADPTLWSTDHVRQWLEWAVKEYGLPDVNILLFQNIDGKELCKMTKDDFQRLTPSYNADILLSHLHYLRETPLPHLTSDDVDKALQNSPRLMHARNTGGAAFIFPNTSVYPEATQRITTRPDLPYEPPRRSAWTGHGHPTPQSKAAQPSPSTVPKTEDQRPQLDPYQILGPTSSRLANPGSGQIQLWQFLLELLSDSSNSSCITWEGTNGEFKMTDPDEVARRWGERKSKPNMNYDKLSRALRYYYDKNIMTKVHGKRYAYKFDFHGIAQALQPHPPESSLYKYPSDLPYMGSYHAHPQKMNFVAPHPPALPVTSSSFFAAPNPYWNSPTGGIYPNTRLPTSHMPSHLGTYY
To be noted: protein: recombinant; tags: N-terminal GST; dsDNA, one strand shown. Put shortly: as §1

Assay [4] concerns the target ELF1 (Homo sapiens, UniProt P32519 1-619). To be noted: protein: recombinant; tags: N-terminal GST; dsDNA, one strand shown. Put shortly:
as §1

The target in assay [5] is T4, EHF (Homo sapiens, UniProt Q9NZC4 1-300).
T4 sequence: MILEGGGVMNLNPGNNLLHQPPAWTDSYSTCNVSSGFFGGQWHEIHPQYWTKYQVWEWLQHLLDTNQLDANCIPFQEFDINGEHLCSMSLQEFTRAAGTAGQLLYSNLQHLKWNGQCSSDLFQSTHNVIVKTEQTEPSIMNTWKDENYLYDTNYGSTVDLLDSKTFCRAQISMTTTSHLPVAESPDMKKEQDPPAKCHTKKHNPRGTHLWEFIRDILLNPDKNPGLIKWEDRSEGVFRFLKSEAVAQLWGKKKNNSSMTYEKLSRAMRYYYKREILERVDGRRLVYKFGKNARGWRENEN
To be noted: protein: recombinant; tags: N-terminal GST; dsDNA, one strand shown. A digest of the protocol:
as §1

For assay [6], the target named is SPI1 (Homo sapiens, UniProt P17947 1-270). The following applies: protein: recombinant; tags: N-terminal GST; dsDNA, one strand shown. Put shortly: as §1
The target of assay [7] is SPIB (Homo sapiens, UniProt Q01892 1-262). The following applies: protein: recombinant; tags: N-terminal GST; dsDNA, one strand shown. A digest of the protocol: as §1
SPIB, sequence (Q01892 whole entry): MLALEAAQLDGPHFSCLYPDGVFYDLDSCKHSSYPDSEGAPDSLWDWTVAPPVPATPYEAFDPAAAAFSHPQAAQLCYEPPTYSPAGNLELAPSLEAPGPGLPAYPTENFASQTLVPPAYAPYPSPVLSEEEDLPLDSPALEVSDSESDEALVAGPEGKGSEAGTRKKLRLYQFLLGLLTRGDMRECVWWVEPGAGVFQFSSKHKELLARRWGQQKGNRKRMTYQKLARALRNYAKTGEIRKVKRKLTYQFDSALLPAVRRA
Assay [8] has as its target T5, ELK3 (Homo sapiens, UniProt P41970 1-407).
T5 sequence: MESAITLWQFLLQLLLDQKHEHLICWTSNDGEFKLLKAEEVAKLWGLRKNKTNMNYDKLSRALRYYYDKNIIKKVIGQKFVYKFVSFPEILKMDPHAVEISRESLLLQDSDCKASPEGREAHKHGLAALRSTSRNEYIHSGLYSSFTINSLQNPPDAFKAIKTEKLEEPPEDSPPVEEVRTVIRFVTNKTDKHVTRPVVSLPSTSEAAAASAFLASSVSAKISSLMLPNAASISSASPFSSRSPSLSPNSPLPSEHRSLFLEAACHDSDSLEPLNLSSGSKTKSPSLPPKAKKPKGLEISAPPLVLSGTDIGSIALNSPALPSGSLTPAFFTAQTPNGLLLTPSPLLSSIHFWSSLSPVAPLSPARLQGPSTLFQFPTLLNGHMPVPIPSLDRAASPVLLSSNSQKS
To be noted: protein: recombinant; tags: N-terminal GST; dsDNA, one strand shown. Put shortly:
as §1

Assay [9] concerns the target T6, FEV (Homo sapiens, UniProt Q99581 1-238).
T6 sequence: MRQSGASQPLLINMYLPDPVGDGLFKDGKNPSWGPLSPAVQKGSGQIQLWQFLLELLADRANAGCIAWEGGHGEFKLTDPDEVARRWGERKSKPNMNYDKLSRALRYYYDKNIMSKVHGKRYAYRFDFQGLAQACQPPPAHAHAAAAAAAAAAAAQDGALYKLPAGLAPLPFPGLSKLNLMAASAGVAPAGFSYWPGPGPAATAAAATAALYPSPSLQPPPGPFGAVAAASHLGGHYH
To be noted: protein: recombinant; tags: N-terminal GST; dsDNA, one strand shown. Put shortly: as §1

For assay [10], the target named is ETV5 (Homo sapiens, UniProt P41161 1-510). The following applies: protein: recombinant; tags: N-terminal GST; dsDNA, one strand shown. Put shortly: as §1
ETV5, sequence (P41161 whole entry): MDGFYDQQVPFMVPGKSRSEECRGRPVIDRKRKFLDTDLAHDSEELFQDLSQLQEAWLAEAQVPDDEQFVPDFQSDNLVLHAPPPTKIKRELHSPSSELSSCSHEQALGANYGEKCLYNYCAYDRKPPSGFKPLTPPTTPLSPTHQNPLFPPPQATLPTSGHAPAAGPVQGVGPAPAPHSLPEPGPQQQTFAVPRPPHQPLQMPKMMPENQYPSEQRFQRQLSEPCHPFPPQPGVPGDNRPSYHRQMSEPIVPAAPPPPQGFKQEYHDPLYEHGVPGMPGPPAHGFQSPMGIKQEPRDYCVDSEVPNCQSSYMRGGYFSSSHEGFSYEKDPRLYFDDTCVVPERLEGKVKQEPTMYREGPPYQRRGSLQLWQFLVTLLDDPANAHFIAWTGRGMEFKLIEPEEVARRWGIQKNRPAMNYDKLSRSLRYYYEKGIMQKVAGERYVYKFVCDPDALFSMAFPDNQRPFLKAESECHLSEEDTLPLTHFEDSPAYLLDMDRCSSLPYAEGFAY
The target in assay [11] is HSF1 (Homo sapiens, UniProt Q00613 1-529). The following applies: protein: recombinant; tags: N-terminal GST; chain copies: 3; dsDNA, one strand shown. A digest of the protocol:
as §1

The target of assay [12] is T7, SPIC (Homo sapiens, UniProt Q8N5J4 1-248).
T7 sequence: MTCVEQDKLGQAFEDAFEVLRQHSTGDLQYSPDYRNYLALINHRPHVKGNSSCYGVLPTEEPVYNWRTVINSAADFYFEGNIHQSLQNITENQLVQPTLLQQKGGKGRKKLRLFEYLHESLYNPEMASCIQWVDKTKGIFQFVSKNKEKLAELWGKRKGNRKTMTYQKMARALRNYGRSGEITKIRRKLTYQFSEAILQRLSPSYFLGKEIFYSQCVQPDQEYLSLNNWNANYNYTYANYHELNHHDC
The following applies: protein: recombinant; tags: N-terminal GST; dsDNA, one strand shown. A digest of the protocol:
as §1

The target of assay [13] is ELF4 (Homo sapiens, UniProt Q99607 1-663). The following applies: protein: recombinant; tags: N-terminal GST; dsDNA, one strand shown. A digest of the protocol:
as §1

Assay [14] concerns the target T8, ELK4 (Homo sapiens, UniProt P28324-2 1-405).
T8 sequence: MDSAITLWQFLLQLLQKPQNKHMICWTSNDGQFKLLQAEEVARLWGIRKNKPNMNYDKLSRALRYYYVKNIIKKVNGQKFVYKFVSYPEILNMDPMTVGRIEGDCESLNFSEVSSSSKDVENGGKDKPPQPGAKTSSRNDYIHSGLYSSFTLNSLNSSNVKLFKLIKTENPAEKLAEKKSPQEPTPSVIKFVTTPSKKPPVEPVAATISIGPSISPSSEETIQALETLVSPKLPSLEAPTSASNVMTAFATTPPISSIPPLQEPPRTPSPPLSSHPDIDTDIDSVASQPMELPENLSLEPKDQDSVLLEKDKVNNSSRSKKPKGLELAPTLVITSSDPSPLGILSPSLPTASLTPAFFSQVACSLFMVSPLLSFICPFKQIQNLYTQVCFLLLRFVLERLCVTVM
The following applies: protein: recombinant; tags: N-terminal GST; dsDNA, one strand shown. A digest of the protocol: as §1

Assay [15] deals with T9, ETV2 (Homo sapiens, UniProt O00321 1-342).
T9 sequence: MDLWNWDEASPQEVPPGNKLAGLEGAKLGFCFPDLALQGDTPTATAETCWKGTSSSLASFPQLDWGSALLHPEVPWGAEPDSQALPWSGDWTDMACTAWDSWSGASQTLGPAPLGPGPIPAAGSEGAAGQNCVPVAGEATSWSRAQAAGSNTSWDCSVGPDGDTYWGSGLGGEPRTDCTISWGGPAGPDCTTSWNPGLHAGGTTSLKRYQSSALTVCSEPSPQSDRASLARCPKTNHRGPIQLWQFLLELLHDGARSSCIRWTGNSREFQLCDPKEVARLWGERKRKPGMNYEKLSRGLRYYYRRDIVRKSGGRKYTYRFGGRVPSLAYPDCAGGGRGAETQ
To be noted: protein: recombinant; tags: N-terminal GST; dsDNA, one strand shown. Put shortly:
as §1

The target of assay [16] is T10, ELF3 (Homo sapiens, UniProt P78545 1-371).
T10 sequence: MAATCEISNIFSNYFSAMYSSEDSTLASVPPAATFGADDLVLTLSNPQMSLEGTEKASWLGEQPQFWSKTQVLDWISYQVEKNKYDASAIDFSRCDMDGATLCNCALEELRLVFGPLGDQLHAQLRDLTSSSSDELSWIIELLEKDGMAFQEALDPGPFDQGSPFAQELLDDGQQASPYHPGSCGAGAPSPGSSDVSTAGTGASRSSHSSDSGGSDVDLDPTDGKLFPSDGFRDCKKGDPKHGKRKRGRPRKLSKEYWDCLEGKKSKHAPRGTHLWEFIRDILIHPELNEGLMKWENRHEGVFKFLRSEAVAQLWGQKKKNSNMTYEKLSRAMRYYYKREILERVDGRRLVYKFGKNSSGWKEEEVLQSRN
The following applies: protein: recombinant; tags: N-terminal GST; dsDNA, one strand shown. A digest of the protocol: as §1

Assay [17] concerns the target CRX (Homo sapiens, UniProt O43186 1-299). To be noted: protein: recombinant; tags: N-terminal GST; dsDNA, one strand shown. A digest of the protocol:
as §1

Assay [18] concerns the target ETV1 (Homo sapiens, UniProt P50549 1-477). To be noted: protein: recombinant; tags: N-terminal GST; dsDNA, one strand shown. A digest of the protocol: as §1

ELF1, sequence (P32519 whole entry): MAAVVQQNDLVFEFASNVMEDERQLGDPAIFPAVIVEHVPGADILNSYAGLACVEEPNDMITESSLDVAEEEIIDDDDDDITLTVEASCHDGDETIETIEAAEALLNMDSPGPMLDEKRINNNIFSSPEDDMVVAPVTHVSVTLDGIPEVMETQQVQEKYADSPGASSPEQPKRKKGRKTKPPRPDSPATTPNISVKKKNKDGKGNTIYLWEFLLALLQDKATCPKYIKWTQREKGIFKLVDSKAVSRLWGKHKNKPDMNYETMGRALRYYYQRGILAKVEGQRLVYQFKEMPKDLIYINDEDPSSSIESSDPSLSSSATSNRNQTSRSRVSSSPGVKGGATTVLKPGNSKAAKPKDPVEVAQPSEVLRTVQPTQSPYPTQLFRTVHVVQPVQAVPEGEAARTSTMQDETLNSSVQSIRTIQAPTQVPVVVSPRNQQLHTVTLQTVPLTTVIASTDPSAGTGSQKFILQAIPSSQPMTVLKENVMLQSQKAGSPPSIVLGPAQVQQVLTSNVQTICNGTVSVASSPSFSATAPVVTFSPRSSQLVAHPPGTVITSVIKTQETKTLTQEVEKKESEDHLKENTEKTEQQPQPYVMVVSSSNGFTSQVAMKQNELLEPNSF
ETV1, sequence (P50549 whole entry): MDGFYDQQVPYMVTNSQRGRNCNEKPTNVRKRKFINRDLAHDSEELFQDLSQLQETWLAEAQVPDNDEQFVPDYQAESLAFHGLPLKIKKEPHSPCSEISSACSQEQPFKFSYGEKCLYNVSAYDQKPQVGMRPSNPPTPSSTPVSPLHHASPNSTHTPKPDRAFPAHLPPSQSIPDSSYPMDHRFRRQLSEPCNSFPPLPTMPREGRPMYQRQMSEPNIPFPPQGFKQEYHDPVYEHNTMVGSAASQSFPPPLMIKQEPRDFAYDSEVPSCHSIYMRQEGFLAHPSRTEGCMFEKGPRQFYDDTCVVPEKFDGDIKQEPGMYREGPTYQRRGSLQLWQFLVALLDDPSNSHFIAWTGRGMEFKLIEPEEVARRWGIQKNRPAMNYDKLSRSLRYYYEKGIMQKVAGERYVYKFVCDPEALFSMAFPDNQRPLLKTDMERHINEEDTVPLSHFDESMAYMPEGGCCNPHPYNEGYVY
HSF1, sequence (Q00613 whole entry): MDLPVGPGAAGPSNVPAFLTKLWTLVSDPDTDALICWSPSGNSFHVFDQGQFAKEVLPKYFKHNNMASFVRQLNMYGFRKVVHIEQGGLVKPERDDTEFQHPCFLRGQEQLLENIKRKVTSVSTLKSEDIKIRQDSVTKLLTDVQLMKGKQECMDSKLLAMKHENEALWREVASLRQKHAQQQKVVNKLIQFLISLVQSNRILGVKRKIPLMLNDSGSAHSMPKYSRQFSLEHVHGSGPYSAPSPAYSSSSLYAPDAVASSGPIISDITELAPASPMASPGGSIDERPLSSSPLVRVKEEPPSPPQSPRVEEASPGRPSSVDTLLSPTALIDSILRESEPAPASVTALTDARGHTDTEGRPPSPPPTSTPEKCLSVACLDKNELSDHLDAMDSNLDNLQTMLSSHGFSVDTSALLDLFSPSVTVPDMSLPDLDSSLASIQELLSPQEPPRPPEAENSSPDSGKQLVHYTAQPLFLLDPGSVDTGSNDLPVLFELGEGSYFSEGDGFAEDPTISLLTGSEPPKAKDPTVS
CRX, sequence (O43186 whole entry): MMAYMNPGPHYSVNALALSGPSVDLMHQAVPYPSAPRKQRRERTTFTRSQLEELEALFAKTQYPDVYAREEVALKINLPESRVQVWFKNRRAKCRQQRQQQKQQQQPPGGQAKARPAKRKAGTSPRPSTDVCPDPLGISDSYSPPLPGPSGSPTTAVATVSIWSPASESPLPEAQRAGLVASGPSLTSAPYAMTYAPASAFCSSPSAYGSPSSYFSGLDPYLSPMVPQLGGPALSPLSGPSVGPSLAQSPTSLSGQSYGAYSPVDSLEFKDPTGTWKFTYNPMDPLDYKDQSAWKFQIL
ELF4, sequence (Q99607 whole entry): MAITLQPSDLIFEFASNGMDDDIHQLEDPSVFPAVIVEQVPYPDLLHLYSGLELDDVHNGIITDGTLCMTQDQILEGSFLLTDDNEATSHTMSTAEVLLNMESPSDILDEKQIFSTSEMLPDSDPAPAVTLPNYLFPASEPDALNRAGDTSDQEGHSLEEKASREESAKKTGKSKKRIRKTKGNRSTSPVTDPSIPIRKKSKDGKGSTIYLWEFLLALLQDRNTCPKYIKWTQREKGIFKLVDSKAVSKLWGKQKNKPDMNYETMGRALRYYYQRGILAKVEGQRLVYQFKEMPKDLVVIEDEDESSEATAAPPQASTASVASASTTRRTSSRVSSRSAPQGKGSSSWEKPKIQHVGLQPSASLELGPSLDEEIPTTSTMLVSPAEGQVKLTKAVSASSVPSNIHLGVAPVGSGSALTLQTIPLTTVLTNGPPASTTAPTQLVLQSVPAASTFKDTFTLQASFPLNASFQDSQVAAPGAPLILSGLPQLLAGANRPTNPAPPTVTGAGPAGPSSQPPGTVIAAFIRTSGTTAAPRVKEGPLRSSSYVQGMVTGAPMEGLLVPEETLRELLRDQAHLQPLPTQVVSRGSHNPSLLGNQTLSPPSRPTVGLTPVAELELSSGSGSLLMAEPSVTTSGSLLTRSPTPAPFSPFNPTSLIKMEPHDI

On to CATTAC, for which the binding signal in [1] was 1.09 fold enrichment (6-mer frequency, TF over GST control); in assay [2], 1.2 fold enrichment (6-mer frequency, TF over GST control); in [3], 1.06 fold enrichment (6-mer frequency, TF over GST control); in assay [4], 1.17 fold enrichment (6-mer frequency, TF over GST control); in assay [5] it was 1.13 fold enrichment (6-mer frequency, TF over GST control); in assay [6], 1.1 fold enrichment (6-mer frequency, TF over GST control). Moreover, the binding signal in assay [7] is 1.17 fold enrichment (6-mer frequency, TF over GST control); in assay [8] it was 1.15 fold enrichment (6-mer frequency, TF over GST control); in [9], 1.12 fold enrichment (6-mer frequency, TF over GST control); in assay [10], 1.13 fold enrichment (6-mer frequency, TF over GST control); in assay [11], 1.02 fold enrichment (6-mer frequency, TF over GST control); in [12], 1.05 fold enrichment (6-mer frequency, TF over GST control). The binding signal was 1.1 fold enrichment (6-mer frequency, TF over GST control) in [13]; 1.17 fold enrichment (6-mer frequency, TF over GST control) in assay [14]; 1.22 fold enrichment (6-mer frequency, TF over GST control) in assay [15]; 1.08 fold enrichment (6-mer frequency, TF over GST control) in assay [16]; 1.18 fold enrichment (6-mer frequency, TF over GST control) in assay [17]; 1.18 fold enrichment (6-mer frequency, TF over GST control) in assay [18].

These data come from article PMC7862700, “An all-to-all approach to the identification of sequence-specific readers for epigenetic DNA modifications on cytosine”.
